# Source: PubChem BioAssay (EPA / NIEHS)
# Records with an inconclusive call do not appear. Active and inactive are the calls of the source. The calls were made as follows, unless noted: active = hit-call score of the fitted dose curve at least 0.9, where 1 is the maximum; inconclusive = response in the unintended direction; inactive = score below 0.9.
# Tests used:
# [1] = target: Nucleoli Translocation, AR (gene 367) (UniProt P10275); test: UPITT_HCI_U2OS_AR_TIF2_Nucleoli_Antagonist: University of Pittsburgh U2OS Androgen Receptor-Transcriptional Intermediary Factor 2 (AR-TIF2) Antagonism High Content Imaging Assay for Nucleoli Translocation (AID 2283997)
# Outline: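 Antagonism is read as loss of nucleolar AR-RFP signal relative to DHT, imaged in U2OS cells also carrying GFP-TIF2. Compounds screened at 20 uM final, 0.2% DMSO; primary actives retested in triplicate.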
# DIO1 (gene 1733) = test: CCTE_GLTED_hDIO1: CCTE's human Deiodinase 1 (DIO1) Inhibition Assay, Great Lakes Toxicology and Ecology Division (GLTED) Lab (AID 2283987);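 also: isolated human DIO1 enzyme in a cell-free setup rather than cells; enzyme activity read as free iodide liberated from substrate via Sandell-Kolthoff colorimetry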
# Outline: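 Chemicals are tested on human DIO1 without cells for 3 h. Uninhibited enzyme frees iodide, which speeds cerium(IV) reduction by arsenic and is read by spectrophotometry.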
# [2] = target: T1, Thyroid hormone receptor alpha (Rattus norvegicus) + Thyroid hormone receptor beta (Rattus norvegicus) (UniProt P18113+P63059); test: TOX21_TR_LUC_GH3_Antagonist_Followup: Tox21 GH3 Thyroid Hormone Receptor Antagonism Luciferase Follow-Up Assay (AID 2283942)
# Outline: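 Loss of T3-driven (1.0 nM final) reporter activity in GH3 cells was read by ONE-Glo luminescence after 24 h incubation at 37C; 15-point compound series spanned 92 uM to 5nM final, 1,500 cells/well.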
# THRA (gene 7067) [3] = target: THRA (gene 7067) (UniProt P10827); test: TOX21_TRA_COA_Antagonist_Followup_ratio: Tox21 Thyroid Hormone Receptor alpha Antagonism through Coactivator Recruitment Follow-Up Assay, Ratio (AID 2283953)
# Outline: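 We measured antagonism of T3-type coactivator recruitment using a TR-FRET ratio (emission 520 and 495 nm) between a Tb-labelled anti-GST antibody on TRα LBD (2.5 nM) and SRC-2 peptide (200 nM). Activity was scaled between DMSO and T3 wells.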
# THRB (gene 7068) [4] = target: THRB (gene 7068) (UniProt P10828); test: TOX21_TRB_BLA_Antagonist_Followup_ratio: Tox21 Thyroid Hormone Receptor beta Antagonism Beta-lactamase (BLA) Follow-Up Assay, Ratio (AID 2283958)
# Outline: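 Read-out: blue/green (460:530 nm) ratio of cleaved to uncleaved CCF4-AM after 2 h at room temperature, fitted against DMSO baseline. HEK293T UAS-bla cells carrying GAL4-human TRβ LBD were exposed 18 h, 37C/5% CO2.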
# [5] = TOX21_TRB_BLA_Antagonist_Followup_viability: Viability Assessment in the Tox21 Thyroid Hormone Receptor beta Antagonism Beta-lactamase (BLA) Follow-Up Assay (AID 2283961)
# Outline: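 In the same wells as the reporter read, cell health was gauged by CellTiter-Glo ATP luminescence, with signal loss indicating reduced viability. Cells had been exposed to test compounds for 18 h.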
# THRB (gene 7068) [6] = target: THRB (gene 7068) (UniProt P10828); test: TOX21_TRB_COA_Antagonist_Followup_ratio: Tox21 Thyroid Hormone Receptor beta Antagonism through Coactivator Recruitment Follow-Up Assay, Ratio (AID 2283967)
# Outline: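 Coactivator recruitment to the GST-tagged TRb ligand-binding domain (5.0 nM) was read as the 520/495 nm TR-FRET ratio, using 200 nM fluorescein SRC-2 peptide and 2 nM terbium anti-GST. Scaled between DMSO and T3 wells; loss of signal fitted.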
# [7] = target: Retinoic acid receptor RXR-alpha (Homo sapiens) (UniProt P19793); test: TOX21_TR_RXR_BLA_Antagonist_Followup_ratio: Tox21 Thyroid Hormone Receptor beta Retinoid X Receptor alpha (RXRa) Antagonism Beta-lactamase (BLA) Follow-Up Assay, Ratio (AID 2283972)
# Outline: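 Compounds were tested in triplicate at 11 concentrations on RXRa-bla HEK293T cells for 16 h. Substrate cleavage ratio, normalized to DMSO, gave the endpoint.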
# [8] = TOX21_TR_RXR_BLA_Antagonist_Followup_viability: Viability Assessment in the Tox21 Thyroid Hormone Receptor beta Retinoid X Receptor alpha (RXRa) Antagonism Beta-lactamase (BLA) Follow-Up Assay (AID 2283979)
# Outline: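 Follow-up compounds (11 concentrations, triplicate) were incubated 16 h at 37C/5% CO2 with HEK293T RXRa-bla cells seeded at 2,500/well in charcoal-stripped-serum medium. ATP content by CellTiter-Glo luminescence gave viability; curves fitted in both directions against DMSO.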
# [9] = target: T1, Thyroid hormone receptor alpha (Rattus norvegicus) + Thyroid hormone receptor beta (Rattus norvegicus); test: TOX21_TR_LUC_GH3_Agonist_Followup: Tox21 GH3 Thyroid Hormone Receptor Agonism Luciferase Follow-Up Assay (AID 2283939)
# Outline: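 Agonist-mode confirmatory run: 15 concentrations (5 nM to 92 uM final) on GH3 rat pituitary cells, 24 h at 37C/5% CO2, T3 as positive control. Luminescence read with ONE-Glo after 30 min.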
# THRA (gene 7067) [10] = target: THRA (gene 7067) (UniProt P10827); test: TOX21_TRA_COA_Agonist_Followup_ratio: Tox21 Thyroid Hormone Receptor alpha Agonism through Coactivator Recruitment Follow-Up Assay, Ratio (AID 2283948; active = hit-call score of the fitted dose curve at least 0.9, where 1 is the maximum; inactive = score below 0.9)
# Outline: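 Agonist-mode biochemical TR-FRET with TRα LBD and SRC-2 coactivator peptide; activity expressed as percent of T3 response over DMSO baseline.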
# THRB (gene 7068) [11] = target: THRB (gene 7068) (UniProt P10828); test: TOX21_TRB_BLA_Agonist_Followup_ratio: Tox21 Thyroid Hormone Receptor beta Agonism Beta-lactamase (BLA) Follow-Up Assay, Ratio (AID 2283954)
# Outline: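 Agonist mode: compounds (11-point, triplicate) incubated 18 h with HEK293T cells carrying GAL4-DBD/human TRβ-LBD and UAS-β-lactamase. Blue/green (460/530 nm) FRET ratio read after 2 h CCF4-AM loading; CellTiter-Glo viability run in the same plates.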
# THRB (gene 7068) [12] = target: THRB (gene 7068) (UniProt P10828); test: TOX21_TRB_COA_Agonist_Followup_ratio: Tox21 Thyroid Hormone Receptor beta Agonism through Coactivator Recruitment Follow-Up Assay, Ratio (AID 2283963; active = hit-call score of the fitted dose curve at least 0.9, where 1 is the maximum; inactive = score below 0.9)
# Outline: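 GST-TRb LBD 5.0 nM + 0.10% BSA + cpd; add fluorescein-SRC-2 200 nM / Tb anti-GST Ab 2 nM; TR-FRET ex 340, em 520:495; norm DMSO 0%, T3 100%.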
# [13] = target: Retinoic acid receptor RXR-alpha (Homo sapiens) (UniProt P19793); test: TOX21_TR_RXR_BLA_Agonist_Followup_ratio: Tox21 Thyroid Hormone Receptor beta Retinoid X Receptor alpha (RXRa) Agonism Beta-lactamase (BLA) Follow-Up Assay, Ratio (AID 2283968)
# Outline: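 Read-out: blue/green (460:530 nm) FRET ratio from cleaved vs uncleaved CCF4 substrate, fitted for gain of signal relative to DMSO. Cells: HEK293T with RXRa-UAS-bla reporter; 16 h compound exposure, 11 concentrations, triplicate.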
# [14] = TOX21_TR_RXR_BLA_Agonist_Followup_viability: Viability Assessment in the Tox21 Thyroid Hormone Receptor beta Retinoid X Receptor alpha (RXRa) Agonism Beta-lactamase (BLA) Follow-Up Assay (AID 2283970)
# Outline: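 CellTiter-Glo ATP quantitation as viability read-out in RXRa-bla HEK293T cells (2,500/well, charcoal-stripped 2% FBS medium), 16h compound incubation at 37C. Loss of signal versus DMSO taken as cytotoxicity, analyzed by bidirectional curve fitting.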
# [15] = target: Nucleoli Translocation, AR (gene 367) (UniProt P10275); test: UPITT_HCI_U2OS_AR_TIF2_Nucleoli_Agonist: University of Pittsburgh U2OS Androgen Receptor-Transcriptional Intermediary Factor 2 (AR-TIF2) Agonism High Content Imaging Assay for Nucleoli Translocation (AID 2283998)
# Outline: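 High-content images quantify nucleolar accumulation of RFP-fused AR in cells also expressing GFP-TIF2; the endpoint is fitted as signal gain versus DMSO controls across final concentrations of 0.195 to 50 uM.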
# Sequence of THRB (gene 7068) (P10828 whole entry, looked up, the tested form may be a part): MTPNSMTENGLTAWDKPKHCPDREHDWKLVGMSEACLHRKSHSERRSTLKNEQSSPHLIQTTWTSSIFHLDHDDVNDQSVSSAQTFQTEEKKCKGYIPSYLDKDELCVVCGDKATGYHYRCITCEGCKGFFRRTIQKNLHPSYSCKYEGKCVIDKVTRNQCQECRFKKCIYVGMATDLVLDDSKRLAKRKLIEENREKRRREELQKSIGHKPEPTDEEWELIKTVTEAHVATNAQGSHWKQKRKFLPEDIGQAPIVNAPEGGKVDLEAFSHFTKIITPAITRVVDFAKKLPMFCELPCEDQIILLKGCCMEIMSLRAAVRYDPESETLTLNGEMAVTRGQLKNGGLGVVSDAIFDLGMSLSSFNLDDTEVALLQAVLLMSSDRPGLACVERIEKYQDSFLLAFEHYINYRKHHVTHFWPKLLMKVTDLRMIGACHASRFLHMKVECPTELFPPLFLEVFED
# Sequence of Nucleoli Translocation, AR (gene 367) (P10275 whole entry, looked up, the tested form may be a part): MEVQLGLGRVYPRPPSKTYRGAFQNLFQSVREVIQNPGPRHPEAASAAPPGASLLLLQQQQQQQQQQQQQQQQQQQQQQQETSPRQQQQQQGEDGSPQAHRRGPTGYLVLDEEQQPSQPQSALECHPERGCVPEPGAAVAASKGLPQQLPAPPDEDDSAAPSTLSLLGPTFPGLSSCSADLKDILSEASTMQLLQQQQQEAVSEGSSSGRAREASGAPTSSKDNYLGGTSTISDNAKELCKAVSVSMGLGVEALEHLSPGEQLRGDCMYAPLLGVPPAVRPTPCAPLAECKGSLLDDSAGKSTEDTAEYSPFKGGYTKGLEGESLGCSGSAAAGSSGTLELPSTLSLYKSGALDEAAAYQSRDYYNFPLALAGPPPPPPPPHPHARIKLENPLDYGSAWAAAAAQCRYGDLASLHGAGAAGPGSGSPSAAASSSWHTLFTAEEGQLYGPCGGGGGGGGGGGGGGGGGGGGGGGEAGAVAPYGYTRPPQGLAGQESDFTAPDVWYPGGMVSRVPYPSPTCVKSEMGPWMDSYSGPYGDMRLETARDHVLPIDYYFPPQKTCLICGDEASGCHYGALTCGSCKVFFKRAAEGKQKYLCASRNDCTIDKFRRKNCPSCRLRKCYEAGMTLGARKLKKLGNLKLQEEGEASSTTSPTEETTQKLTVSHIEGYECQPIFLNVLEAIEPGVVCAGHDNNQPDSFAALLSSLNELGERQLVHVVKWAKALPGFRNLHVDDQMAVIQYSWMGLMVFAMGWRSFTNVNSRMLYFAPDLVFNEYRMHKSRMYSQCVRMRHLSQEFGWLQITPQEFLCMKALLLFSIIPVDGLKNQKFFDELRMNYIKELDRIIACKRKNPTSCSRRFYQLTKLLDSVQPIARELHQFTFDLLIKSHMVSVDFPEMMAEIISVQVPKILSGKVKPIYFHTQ
# Sequence of Retinoic acid receptor RXR-alpha (Homo sapiens) (P19793 whole entry, looked up): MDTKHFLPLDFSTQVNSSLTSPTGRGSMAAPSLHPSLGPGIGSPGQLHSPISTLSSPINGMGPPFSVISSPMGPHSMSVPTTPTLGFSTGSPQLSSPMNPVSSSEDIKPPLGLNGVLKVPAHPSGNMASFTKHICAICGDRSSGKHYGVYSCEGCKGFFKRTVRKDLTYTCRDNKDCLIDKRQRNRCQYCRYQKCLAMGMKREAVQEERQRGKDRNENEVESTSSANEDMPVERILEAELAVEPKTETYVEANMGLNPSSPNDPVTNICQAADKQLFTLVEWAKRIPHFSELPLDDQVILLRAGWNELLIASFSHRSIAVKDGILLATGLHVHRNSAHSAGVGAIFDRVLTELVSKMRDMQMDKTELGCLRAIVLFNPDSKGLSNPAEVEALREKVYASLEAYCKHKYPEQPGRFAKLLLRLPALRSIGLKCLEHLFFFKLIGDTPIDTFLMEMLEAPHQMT
# Sequence of THRA (gene 7067) (P10827 whole entry, looked up, the tested form may be a part): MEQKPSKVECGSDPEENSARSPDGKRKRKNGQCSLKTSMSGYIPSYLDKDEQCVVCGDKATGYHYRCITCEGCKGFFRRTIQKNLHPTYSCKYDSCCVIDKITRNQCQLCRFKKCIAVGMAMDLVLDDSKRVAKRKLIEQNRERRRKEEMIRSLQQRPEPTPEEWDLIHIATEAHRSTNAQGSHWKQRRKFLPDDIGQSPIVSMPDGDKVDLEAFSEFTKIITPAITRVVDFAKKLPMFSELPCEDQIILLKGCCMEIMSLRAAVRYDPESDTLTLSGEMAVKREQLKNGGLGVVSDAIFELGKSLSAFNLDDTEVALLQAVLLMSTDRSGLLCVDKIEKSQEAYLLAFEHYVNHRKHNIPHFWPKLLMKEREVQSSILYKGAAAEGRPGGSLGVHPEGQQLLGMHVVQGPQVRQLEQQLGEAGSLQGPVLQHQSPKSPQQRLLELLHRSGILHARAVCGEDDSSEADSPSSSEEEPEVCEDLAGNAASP
# T1 sequence (P63059 whole entry, looked up): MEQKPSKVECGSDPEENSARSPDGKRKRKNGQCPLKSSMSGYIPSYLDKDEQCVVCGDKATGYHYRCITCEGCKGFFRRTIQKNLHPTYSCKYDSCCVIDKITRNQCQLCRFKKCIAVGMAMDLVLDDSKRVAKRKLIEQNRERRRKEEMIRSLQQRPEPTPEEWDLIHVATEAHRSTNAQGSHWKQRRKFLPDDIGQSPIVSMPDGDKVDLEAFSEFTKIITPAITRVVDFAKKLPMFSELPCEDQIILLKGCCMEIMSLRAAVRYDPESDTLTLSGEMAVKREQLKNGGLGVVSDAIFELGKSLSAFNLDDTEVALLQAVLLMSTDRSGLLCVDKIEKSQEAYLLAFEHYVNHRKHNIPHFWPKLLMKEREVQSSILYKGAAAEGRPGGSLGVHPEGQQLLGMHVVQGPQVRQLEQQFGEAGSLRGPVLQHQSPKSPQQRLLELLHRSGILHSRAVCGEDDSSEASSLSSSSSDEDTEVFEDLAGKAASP
# T1 sequence (P18113 whole entry, looked up): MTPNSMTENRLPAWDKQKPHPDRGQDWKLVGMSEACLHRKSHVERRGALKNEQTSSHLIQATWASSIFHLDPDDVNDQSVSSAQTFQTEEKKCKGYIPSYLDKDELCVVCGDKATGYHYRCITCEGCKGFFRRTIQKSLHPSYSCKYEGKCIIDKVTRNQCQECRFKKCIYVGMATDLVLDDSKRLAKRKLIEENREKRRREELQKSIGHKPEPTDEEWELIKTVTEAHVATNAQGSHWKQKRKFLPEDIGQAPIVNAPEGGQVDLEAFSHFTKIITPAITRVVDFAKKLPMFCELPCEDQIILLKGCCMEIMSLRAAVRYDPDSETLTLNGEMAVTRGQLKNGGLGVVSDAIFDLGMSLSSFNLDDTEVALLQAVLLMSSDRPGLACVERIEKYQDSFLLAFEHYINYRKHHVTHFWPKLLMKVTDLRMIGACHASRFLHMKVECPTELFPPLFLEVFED
smiles,measurement,setting,value
CCc1ccc(O)cc1,outcome,[1],inactive
CC(=O)O[C@H]1C[C@@H]2CC[C@@]1(C)C2(C)C,outcome,[1],inactive
CCOc1ccc(N=Nc2ccc(C=Cc3ccc(N=Nc4ccc(OCC)cc4)cc3S(=O)(=O)O)c(S(=O)(=O)O)c2)cc1,AC50,DIO1 (gene 1733),0.72 µM (active)
Oc1ccc2cc(SSc3ccc4cc(O)ccc4c3)ccc2c1,AC50,DIO1 (gene 1733),2.62 µM (active)
Oc1c(Cl)cc(Cl)c(Cl)c1Cc1c(O)c(Cl)cc(Cl)c1Cl,AC50,[2],12.7 µM (active)
same,outcome,THRA (gene 7067) [3],inactive
same,AC50,THRB (gene 7068) [4],20 µM (active)
same,AC50,[5],8.64 µM (active)
same,outcome,THRB (gene 7068) [6],inactive
same,outcome,[7],inactive
same,AC50,[8],33.3 µM (active)
CC(=O)O[C@@H]1CC2CCC1(C)C2(C)C (stereo not given in full),outcome,[1],inactive
C[C@H](CCC(=O)NCC(=O)O)[C@H]1CC[C@H]2[C@@H]3[C@H](O)C[C@@H]4C[C@H](O)CC[C@]4(C)[C@H]3C[C@H](O)[C@]12C,outcome,[9],inactive
same,outcome,THRA (gene 7067) [10],inactive
same,outcome,THRB (gene 7068) [11],inactive
same,outcome,THRB (gene 7068) [12],inactive
same,outcome,[13],inactive
same,outcome,[14],inactive
Cc1ccc(S(=O)(=O)Oc2ccc(N=Nc3ccc(-c4ccc(N=Nc5c(O)ccc6cc(S(=O)(=O)O)cc(S(=O)(=O)O)c56)c(C)c4)cc3C)cc2)cc1,outcome,[1],inactive
same,outcome,[15],inactive
